The values that follow come from PubChem BioAssay AID2284355 (EPA ToxCast).

Results filed as inconclusive are left out. The source made the active and inactive calls. Rule for the calls: active = hit-call score of the fitted dose curve at least 0.9, where 1 is the maximum; inconclusive = response in the unintended direction; inactive = score below 0.9.

This assay has as its system rainbow trout Retinoid X Receptor beta (RXRb). Nature of the assay: ATG_rtRXRb_EcoTox2: Attagene TRANS-FACTORIAL EcoTox-2 HepG2 Assay for rainbow trout Retinoid X Receptor beta (RXRb). How it is done: ATG_EcoTox2 is a cell-based, multiplexed assay created by modifying the existing Attagene TRANS-FACTORIAL system to include a panel of nuclear receptors from some or all the following species: human (Homo sapiens), african clawed frog (Xenopus laevis), rainbow trout (Oncorhynchus mykiss), japanese medaka (Oryzias latipes), and zebrafish (Danio rerio). The ECOTOX2-FACTORIAL format uses HepG2, a human liver cell line, with measurements taken at 24 hours after chemical dosing in a 24-well plate. ATG_rtRXRb_EcoTox2 is one of 29 assay components calculated in the ATG_EcoTox2 assay. It is designed to make measurements of mRNA induction, a form of inducible reporter, as detected with fluorescence intensity signals by Reverse transcription polymerase chain reaction (RT-PCR) and Capillary electrophoresis technology.The assay endpoint ATG_rtRXRb_EcoTox2 was analyzed in the positive analysis fitting direction relative to DMSO as the negative control and baseline of activity. Using a type of inducible reporter, measures of mRNA for gain-of-signal activity can be used to understand the reporter gene at the transcription factor-level as they relate to the gene RXRb. Furthermore, this assay endpoint can be referred to as a primary readout, because this assay has produced multiple assay endpoints where this one serves a reporter gene function. […]
In the case of `[Cl][Sn]([c]1ccccc1)([c]1ccccc1)[c]1ccccc1`, the concentration at half-maximal activity (AC50) (as a rule, the concentration giving half of the maximal activity seen) was 119 nM (active).
